From PubChem BioAssay (NCI) come the findings set out here.

Experiment [1] in a line: NCI Yeast Anticancer Drug Screen. Data for the rad50 strain (AID 155).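 Further: 0% = growth of vehicle-only cultures of the same strain.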 The settings on record: S. cerevisiae rad50 strain growth inhibition; at 50.0 µM; stronger effect = higher value. In outline: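 Genetically altered yeast (DNA repair pathway); compound treatment; growth inhibition vs vehicle ctrl.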
Experiment [2] is described as follows: NCI Yeast Anticancer Drug Screen. Data for the mec2-1 strain (AID 157). The settings on record: S. cerevisiae mec2-1 strain, at 50.0 µM, stronger effect = higher value. In outline: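 Strain: mec2-1 (DNA repair/cell cycle alteration). Compound exposure, then growth measured; inhibition expressed relative to vehicle.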
Experiment [3] is described as follows: NCI Yeast Anticancer Drug Screen. Data for the sgs1 mgt1 strain (AID 161).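 Further: 0% = growth of cultures given vehicle only.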 The settings on record: S. cerevisiae sgs1 mgt1 strain, at 50.0 µM, stronger effect = higher value. In outline:
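Test agents were incubated with a DNA-repair-mutant yeast strain. Growth was then read and compared against vehicle-treated controls.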

The nature of experiment [4]: NCI Yeast Anticancer Drug Screen. Data for the cln2 rad14 strain (AID 165).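 Further: 0% = growth equal to vehicle treated cultures.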 The settings on record: S. cerevisiae cln2 rad14 strain, at 50.0 µM, stronger effect = higher value. In outline:
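Compounds are applied to the cln2 rad14 yeast strain, and growth is then compared with that of vehicle-treated cultures to give inhibition.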

Experiment [5] can be described thus: NCI Yeast Anticancer Drug Screen. Data for the bub3 strain (AID 167). The settings on record: S. cerevisiae bub3 mutant strain, at 50.0 µM, stronger effect = higher value. In outline:
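Yeast carrying a defined mutation is treated with each compound, and growth is compared with that of vehicle-exposed cells to give inhibition.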

A short description of experiment [6]: NCI Yeast Anticancer Drug Screen. Data for the mlh1 rad18 strain (AID 175). The settings on record: S. cerevisiae mlh1 rad18 strain growth inhibition; at 50.0 µM; stronger effect = higher value. In outline: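 Read-out is yeast growth inhibition, calculated against vehicle-only controls. The compound was applied to a strain engineered with DNA damage repair alterations.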

This is part of a sample that, as a whole, favours compounds with a hit. Of some 79,000 tested, about 15% had one in any assay. A number with no mark means an inactive call. The source made the active and inactive calls. No stated cut-off is given here; in the data, active means growth inhibition above about 70%; inactive means the rest.

Turning to `CCCCCCCCCC(=O)N/N=C/c1ccncc1`, the growth inhibition was 97.2% (active) in experiment [1]; 23.1% in experiment [2]; 98.8% (active) in experiment [3]; 9.35% in experiment [4]; 26.2% in experiment [5]; 98.3% (active) in experiment [6].

As to `Cc1n[nH]c(=O)n1-n1cccc1`, the growth inhibition in experiment [1] was -10.1%; in experiment [2], -5.35%; in experiment [3], -35.5%; in experiment [4], 7.1%; in experiment [5], -37.2%; in experiment [6], 2.55%.

As to `CC(=O)CC(=O)Nc1ccc(C(=O)c2ccccc2)cc1`, the growth inhibition in experiment [1] is 8.35%; in experiment [2], -41.3%; in experiment [3] it was -13%; in experiment [4] it was 1.5%; in experiment [5], 4.5%; in experiment [6] it was -22.2%.

As to `COc1cc2ccncc2cc1O`, the growth inhibition was -7.25% in experiment [1]; -18.4% in experiment [2]; -26.3% in experiment [3]; -4.25% in experiment [4]; 9.45% in experiment [5]; -16.1% in experiment [6].

As to `N#Cc1cn(C2OC(CO)C3OC32)c2ncnc(NC(=O)c3ccccc3)c12` (stereo unspecified), the growth inhibition is 28.9% in experiment [1]; 9.1% in experiment [2]; 14.7% in experiment [3]; 10.3% in experiment [4]; -4% in experiment [5]; 15.5% in experiment [6].

For the molecule `CC1CCC2N(C1)CC1C3(O)CC4(O)C(CCC5C(=O)C(O)CCC54C)C3(O)CC(O)C1(O)C2(C)O` (stereo unspecified), the growth inhibition was 5.5% in experiment [1]; -26.9% in experiment [2]; -10.8% in experiment [3]; 10.9% in experiment [4]; -9.1% in experiment [5]; -7.7% in experiment [6].

Take `CCCCCCCC/C=C/CCCCCCCC(=O)OCC(C)(C)N1C(=O)CCC1=O`: the growth inhibition in experiment [1] is -11.2%; in experiment [2] it was -20.4%; in experiment [3], -12.6%; in experiment [4], -11.2%; in experiment [5] it was -3.45%; in experiment [6], -7.3%.

For `O=C(CN1CCCC1=O)CS(=O)(=O)c1ccccc1`, the growth inhibition in experiment [1] was -14.5%; in experiment [2], -5.3%; in experiment [3] it was -20.3%; in experiment [4], -0.6%; in experiment [5] it was -9.6%; in experiment [6], 2.3%.

As for `C/C(=N\NC(=S)NCCCCNC(=S)N/N=C(\C)c1ccccn1)c1ccccc1`, the growth inhibition in experiment [1] was -4.15%; in experiment [2], 36.1%; in experiment [3], 14.7%; in experiment [4] it was 3.65%; in experiment [5] it was 38.4%; in experiment [6], 13.9%.

As for `Clc1ccc(CSc2nnc(SCc3ccc(Cl)c(Cl)c3)c3[nH]cnc23)cc1Cl`, the growth inhibition was 36.5% in experiment [1]; 6.15% in experiment [2]; 47.4% in experiment [3]; 30.6% in experiment [4]; 22.9% in experiment [5]; 3.1% in experiment [6].

On to `CCCCCCCCCCCOc1ccc(Cl)cc1Cl`, for which the growth inhibition in experiment [1] was 10.4%; in experiment [2], 16.5%; in experiment [3], 8.75%; in experiment [4], -4.05%; in experiment [5], 30.2%; in experiment [6] it was 12.2%.

For the molecule `COCOS(C)(=O)=O`, the growth inhibition was -4.05% in experiment [1]; -14.3% in experiment [2]; -2.85% in experiment [3]; 4.8% in experiment [4]; 9.4% in experiment [5]; -3.65% in experiment [6].

As for `O=C1C=C(c2ccccc2)CC1`, the growth inhibition was -17.8% in experiment [1]; 2.55% in experiment [2]; -6.05% in experiment [3]; 8.4% in experiment [4]; 13.1% in experiment [5]; 0.95% in experiment [6].

As to `CC(C)[Si]1(C(C)C)N([Si](C)(C)F)[Si](C(C)C)(C(C)C)N1[Si](C)(C)F`, the growth inhibition is 7.7% in experiment [1]; 6.25% in experiment [2]; -3.05% in experiment [3]; 21% in experiment [4]; -4.45% in experiment [5]; 26.2% in experiment [6].

For `COc1ccc2c(c1)C[N+](C)(C)[B-]O2`, the growth inhibition in experiment [1] was -1.6%; in experiment [2] it was -1.55%; in experiment [3] it was 5.45%; in experiment [4], -8.65%; in experiment [5], 2.1%; in experiment [6] it was 6.75%.

`Cc1nnc2n1N=C(c1ccc(-c3ccc([N+](=O)[O-])cc3)o1)CS2`: the growth inhibition in experiment [1] is 10.7%; in experiment [2] it was 3.1%; in experiment [3], -1.75%; in experiment [4], 12.1%; in experiment [5] it was -25.8%; in experiment [6] it was 10.8%.

Regarding `O=C1NC(=O)C2(CCCCCC2)N1`, the growth inhibition in experiment [1] is -23.9%; in experiment [2], -23.9%; in experiment [3], 10.1%; in experiment [4] it was -0.65%; in experiment [5], -4.1%; in experiment [6] it was -26.7%.

For the molecule `Cc1cc2nc(N3CCCCC3)n(C3OC(CO)C(O)C3O)c2cc1C` (stereo unspecified), the growth inhibition is 11% in experiment [1]; 10.2% in experiment [2]; -0.45% in experiment [3]; 10.7% in experiment [4]; -8.75% in experiment [5]; 13.8% in experiment [6].

Consider `CC[N+](C)(CC)CCOC(=O)c1ccccc1Oc1ccc(C)cc1`, for which the growth inhibition in experiment [1] was 23.1%; in experiment [2], -2.45%; in experiment [3] it was 7.8%; in experiment [4], -11.8%; in experiment [5] it was -2.1%; in experiment [6] it was 0.9%.

On to `N#Cc1c(-c2cccn(-c3ccccc3)c2=O)cc(-c2ccccc2)[nH]c1=O`, for which the growth inhibition in experiment [1] is 1.55%; in experiment [2], -5.65%; in experiment [3], -5.7%; in experiment [4], -19.1%; in experiment [5], 0.9%; in experiment [6], 9.1%.

Take `COc1cc([C@@H]2OC[C@@H]3C(c4cc(OC)c5c(c4)OCO5)OC[C@@H]32)cc(OC)c1OC` (stereo partly specified): the growth inhibition in experiment [1] was 23.8%; in experiment [2], -4.5%; in experiment [3], 26.6%; in experiment [4], 31.1%; in experiment [5], 4.3%; in experiment [6] it was -40.8%.
